# In publication PMC7862700, “An all-to-all approach to the identification of sequence-specific readers for epigenetic DNA modifications on cytosine”:
# Experiments:
# Assay in all cases: DAPPL (digital affinity profiling via proximity ligation, sequencing); 10 mM Tris-HCl pH 7.5, 50 mM NaCl, 1 mM DTT, 4% glycerol, room temperature, 30 min; GST-TFs on glutathione beads, 16-mer random dsDNA library, 0.1% formaldehyde crosslink after washing; high values mean tight binding
# FEV = target: T1, FEV (Homo sapiens, UniProt Q99581 1-238); details: protein: recombinant; tags: N-terminal GST; dsDNA, one strand shown
# T1 sequence: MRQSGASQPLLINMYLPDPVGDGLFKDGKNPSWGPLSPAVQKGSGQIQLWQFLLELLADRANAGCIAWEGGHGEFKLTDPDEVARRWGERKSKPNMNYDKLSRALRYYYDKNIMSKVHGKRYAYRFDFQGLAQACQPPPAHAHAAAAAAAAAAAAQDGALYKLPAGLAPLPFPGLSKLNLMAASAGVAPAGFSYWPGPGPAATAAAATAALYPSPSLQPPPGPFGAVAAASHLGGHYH
# In short: (§1)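 Pools of DNA-barcoded human transcription factors, expressed in yeast as GST fusions on glutathione beads and combined with a tag-only sample, were incubated with 200 nmole of a 16-mer random double-stranded DNA library. Incubation took 30 min at room temperature in Tris/NaCl/DTT/glycerol buffer and was followed by washing, 0.1% formaldehyde crosslinking, proximity ligation (BsaI/T4 ligase, 1 h, 37 °C), PCR amplification and sequencing on an Illumina NextSeq500. Binding signal is the ratio of a hexamer's read frequency for a factor to its frequency for the tag-only sample.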
# ETV5 = ETV5 (Homo sapiens, UniProt P41161 1-510); details: protein: recombinant; tags: N-terminal GST; dsDNA, one strand shown
# Chain of ETV5 (P41161 whole entry): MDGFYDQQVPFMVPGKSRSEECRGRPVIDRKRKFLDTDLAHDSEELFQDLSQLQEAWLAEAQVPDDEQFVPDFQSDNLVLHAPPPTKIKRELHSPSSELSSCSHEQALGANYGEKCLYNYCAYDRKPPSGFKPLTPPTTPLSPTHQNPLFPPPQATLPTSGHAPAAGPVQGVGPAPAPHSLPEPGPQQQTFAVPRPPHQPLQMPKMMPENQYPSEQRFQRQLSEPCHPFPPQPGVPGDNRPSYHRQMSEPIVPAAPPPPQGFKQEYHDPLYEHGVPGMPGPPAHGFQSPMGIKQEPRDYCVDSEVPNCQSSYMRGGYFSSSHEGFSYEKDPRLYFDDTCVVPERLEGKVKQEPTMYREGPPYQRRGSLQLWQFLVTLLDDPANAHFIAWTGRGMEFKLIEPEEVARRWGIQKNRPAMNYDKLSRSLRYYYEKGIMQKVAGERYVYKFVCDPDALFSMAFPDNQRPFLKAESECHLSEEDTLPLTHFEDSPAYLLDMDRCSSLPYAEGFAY
# In short: as §1
# HSF1 = HSF1 (Homo sapiens, UniProt Q00613 1-529); details: protein: recombinant; tags: N-terminal GST; chain copies: 3; dsDNA, one strand shown
# Chain of HSF1 (Q00613 whole entry): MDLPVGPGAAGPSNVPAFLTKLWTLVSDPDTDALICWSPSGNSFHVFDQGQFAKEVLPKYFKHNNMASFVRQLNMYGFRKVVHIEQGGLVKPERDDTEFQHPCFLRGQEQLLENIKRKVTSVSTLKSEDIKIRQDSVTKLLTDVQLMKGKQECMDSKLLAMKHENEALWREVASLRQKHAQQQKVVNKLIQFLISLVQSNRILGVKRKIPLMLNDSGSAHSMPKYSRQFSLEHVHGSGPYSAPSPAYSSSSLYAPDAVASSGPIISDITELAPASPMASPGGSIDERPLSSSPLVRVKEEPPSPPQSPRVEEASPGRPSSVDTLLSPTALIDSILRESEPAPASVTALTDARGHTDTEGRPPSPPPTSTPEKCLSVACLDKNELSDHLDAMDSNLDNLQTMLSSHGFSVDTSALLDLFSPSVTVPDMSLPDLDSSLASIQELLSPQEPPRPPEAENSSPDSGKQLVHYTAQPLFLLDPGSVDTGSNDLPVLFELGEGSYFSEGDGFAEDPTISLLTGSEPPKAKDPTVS
# In short: as §1
# SPIC = target: T2, SPIC (Homo sapiens, UniProt Q8N5J4 1-248); details: protein: recombinant; tags: N-terminal GST; dsDNA, one strand shown
# T2 sequence: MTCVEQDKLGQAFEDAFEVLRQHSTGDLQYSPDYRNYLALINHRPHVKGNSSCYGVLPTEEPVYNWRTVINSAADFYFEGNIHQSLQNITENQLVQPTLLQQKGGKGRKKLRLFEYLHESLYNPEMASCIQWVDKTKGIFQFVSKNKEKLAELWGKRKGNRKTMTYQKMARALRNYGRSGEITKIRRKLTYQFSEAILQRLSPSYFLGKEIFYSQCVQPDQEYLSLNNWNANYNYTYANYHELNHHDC
# In short: as §1
# ELF4 = ELF4 (Homo sapiens, UniProt Q99607 1-663); details: protein: recombinant; tags: N-terminal GST; dsDNA, one strand shown
# Chain of ELF4 (Q99607 whole entry): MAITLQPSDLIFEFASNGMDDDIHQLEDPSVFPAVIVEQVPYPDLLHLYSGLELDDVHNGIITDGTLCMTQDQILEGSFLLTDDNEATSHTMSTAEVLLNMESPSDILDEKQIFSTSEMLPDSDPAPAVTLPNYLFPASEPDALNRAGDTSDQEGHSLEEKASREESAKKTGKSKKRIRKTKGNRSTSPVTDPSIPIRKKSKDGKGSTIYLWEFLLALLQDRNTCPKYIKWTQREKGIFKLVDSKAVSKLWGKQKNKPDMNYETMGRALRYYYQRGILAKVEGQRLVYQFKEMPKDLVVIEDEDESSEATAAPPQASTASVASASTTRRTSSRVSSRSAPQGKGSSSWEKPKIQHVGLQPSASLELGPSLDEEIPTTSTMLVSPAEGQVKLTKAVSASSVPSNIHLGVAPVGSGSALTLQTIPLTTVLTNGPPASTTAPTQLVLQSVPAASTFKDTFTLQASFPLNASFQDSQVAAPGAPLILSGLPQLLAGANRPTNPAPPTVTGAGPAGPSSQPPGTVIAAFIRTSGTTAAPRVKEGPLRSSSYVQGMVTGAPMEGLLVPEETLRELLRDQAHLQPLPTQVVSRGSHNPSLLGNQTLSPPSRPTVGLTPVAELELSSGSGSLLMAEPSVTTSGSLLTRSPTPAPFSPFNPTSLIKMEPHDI
# In short: as §1
# ELK4 = target: T3, ELK4 (Homo sapiens, UniProt P28324-2 1-405); details: protein: recombinant; tags: N-terminal GST; dsDNA, one strand shown
# T3 sequence: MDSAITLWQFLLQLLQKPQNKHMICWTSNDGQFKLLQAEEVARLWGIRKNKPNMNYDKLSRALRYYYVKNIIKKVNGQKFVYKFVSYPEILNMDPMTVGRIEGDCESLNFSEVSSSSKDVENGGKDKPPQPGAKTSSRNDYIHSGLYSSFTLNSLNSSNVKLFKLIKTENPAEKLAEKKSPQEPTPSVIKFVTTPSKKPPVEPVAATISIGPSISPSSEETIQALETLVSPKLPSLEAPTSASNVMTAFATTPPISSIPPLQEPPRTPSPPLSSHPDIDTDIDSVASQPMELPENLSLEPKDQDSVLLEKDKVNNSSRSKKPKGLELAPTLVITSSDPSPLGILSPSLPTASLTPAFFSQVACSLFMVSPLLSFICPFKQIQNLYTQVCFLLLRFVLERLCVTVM
# In short: as §1
# ETV2 = target: T4, ETV2 (Homo sapiens, UniProt O00321 1-342); details: protein: recombinant; tags: N-terminal GST; dsDNA, one strand shown
# T4 sequence: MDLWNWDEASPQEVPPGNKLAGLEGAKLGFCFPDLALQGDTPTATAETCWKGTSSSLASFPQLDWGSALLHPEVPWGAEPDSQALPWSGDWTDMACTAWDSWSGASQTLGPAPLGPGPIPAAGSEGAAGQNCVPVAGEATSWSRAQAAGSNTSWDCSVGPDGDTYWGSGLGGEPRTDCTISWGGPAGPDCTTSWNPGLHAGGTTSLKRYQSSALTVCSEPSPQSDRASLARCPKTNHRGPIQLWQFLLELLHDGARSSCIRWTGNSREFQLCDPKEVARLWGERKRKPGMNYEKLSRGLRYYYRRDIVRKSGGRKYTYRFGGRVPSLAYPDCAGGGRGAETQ
# In short: as §1
# ELF3 = target: T5, ELF3 (Homo sapiens, UniProt P78545 1-371); details: protein: recombinant; tags: N-terminal GST; dsDNA, one strand shown
# T5 sequence: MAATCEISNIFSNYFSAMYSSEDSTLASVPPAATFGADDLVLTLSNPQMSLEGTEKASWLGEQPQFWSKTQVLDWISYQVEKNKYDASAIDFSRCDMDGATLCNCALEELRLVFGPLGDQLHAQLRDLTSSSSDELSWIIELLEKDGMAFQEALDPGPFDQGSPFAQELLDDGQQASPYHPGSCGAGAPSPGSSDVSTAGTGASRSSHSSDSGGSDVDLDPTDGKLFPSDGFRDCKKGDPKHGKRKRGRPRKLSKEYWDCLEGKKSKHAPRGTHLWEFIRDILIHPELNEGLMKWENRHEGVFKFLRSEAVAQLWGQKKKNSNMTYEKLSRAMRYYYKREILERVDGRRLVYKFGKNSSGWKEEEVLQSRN
# In short: as §1
# CRX = CRX (Homo sapiens, UniProt O43186 1-299); details: protein: recombinant; tags: N-terminal GST; dsDNA, one strand shown
# Chain of CRX (O43186 whole entry): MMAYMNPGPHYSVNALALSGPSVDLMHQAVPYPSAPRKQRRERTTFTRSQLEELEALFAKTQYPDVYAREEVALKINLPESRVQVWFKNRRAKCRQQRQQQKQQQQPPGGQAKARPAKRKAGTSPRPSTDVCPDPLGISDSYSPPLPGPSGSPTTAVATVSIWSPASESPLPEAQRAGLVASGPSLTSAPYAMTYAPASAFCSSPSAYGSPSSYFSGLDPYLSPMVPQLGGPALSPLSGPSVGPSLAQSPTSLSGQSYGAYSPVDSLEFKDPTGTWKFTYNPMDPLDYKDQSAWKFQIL
# In short: as §1
# ETV1 = ETV1 (Homo sapiens, UniProt P50549 1-477); details: protein: recombinant; tags: N-terminal GST; dsDNA, one strand shown
# Chain of ETV1 (P50549 whole entry): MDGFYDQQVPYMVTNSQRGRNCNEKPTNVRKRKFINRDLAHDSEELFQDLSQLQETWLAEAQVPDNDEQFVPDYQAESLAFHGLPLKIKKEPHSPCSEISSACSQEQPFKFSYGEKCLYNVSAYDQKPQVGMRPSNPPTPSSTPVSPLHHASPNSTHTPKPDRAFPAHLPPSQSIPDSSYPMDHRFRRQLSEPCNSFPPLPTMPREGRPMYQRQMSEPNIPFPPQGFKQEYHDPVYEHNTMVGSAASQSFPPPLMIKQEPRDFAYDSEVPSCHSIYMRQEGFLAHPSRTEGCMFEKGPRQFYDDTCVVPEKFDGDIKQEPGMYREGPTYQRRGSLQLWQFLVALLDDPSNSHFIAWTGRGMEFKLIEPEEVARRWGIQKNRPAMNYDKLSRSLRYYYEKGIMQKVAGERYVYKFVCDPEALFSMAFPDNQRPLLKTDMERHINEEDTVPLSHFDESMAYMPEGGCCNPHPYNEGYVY
# In short: as §1
# ERF = target: T6, ERF (Homo sapiens, UniProt P50548 1-548); details: protein: recombinant; tags: N-terminal GST; dsDNA, one strand shown
# T6 sequence: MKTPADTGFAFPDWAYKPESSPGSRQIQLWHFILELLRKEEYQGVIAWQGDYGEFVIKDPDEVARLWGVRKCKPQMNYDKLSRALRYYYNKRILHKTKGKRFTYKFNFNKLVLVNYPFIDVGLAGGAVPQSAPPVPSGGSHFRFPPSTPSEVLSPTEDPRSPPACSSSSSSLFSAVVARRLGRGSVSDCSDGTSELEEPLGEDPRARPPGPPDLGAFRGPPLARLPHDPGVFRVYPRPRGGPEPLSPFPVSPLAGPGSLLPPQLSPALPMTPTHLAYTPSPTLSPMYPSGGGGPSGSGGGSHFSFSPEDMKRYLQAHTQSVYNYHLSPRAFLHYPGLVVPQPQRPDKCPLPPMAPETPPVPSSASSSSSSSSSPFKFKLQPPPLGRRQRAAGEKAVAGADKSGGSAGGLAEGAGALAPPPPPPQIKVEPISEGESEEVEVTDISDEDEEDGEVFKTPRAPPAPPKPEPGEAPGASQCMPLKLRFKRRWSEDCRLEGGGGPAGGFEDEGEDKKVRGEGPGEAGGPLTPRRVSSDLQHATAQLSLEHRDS
# In short: as §1
# ETV3L = target: T7, ETV3L (Homo sapiens, UniProt Q6ZN32 1-361); details: protein: recombinant; tags: N-terminal GST; dsDNA, one strand shown
# T7 sequence: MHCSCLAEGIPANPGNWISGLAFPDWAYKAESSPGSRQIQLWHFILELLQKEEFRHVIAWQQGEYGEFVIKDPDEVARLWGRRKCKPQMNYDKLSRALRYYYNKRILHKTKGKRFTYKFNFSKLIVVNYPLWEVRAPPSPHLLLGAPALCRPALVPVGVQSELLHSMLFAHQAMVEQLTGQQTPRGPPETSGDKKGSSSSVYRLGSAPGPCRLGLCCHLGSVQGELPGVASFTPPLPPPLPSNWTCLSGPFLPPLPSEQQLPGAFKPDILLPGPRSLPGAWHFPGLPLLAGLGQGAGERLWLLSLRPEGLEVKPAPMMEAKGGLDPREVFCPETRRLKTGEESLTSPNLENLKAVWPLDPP
# In short: as §1
# ETS2 = target: T8, ETS2 (Homo sapiens, UniProt P15036 1-469); details: protein: recombinant; tags: N-terminal GST; dsDNA, one strand shown
# T8 sequence: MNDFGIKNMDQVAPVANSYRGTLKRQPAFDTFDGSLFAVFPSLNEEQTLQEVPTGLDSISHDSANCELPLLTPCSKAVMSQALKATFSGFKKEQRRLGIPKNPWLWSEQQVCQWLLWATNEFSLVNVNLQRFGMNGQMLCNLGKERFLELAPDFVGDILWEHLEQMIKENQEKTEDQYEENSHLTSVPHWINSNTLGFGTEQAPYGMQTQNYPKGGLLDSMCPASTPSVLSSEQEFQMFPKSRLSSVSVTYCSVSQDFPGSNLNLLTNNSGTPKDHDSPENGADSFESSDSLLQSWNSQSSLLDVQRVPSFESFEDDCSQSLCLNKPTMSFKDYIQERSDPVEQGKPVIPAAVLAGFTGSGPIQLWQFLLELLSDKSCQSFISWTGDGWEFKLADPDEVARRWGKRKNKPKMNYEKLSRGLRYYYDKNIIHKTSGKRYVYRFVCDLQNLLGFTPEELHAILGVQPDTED
# In short: as §1
# SPDEF = target: T9, SPDEF (Homo sapiens, UniProt O95238 1-335); details: protein: recombinant; tags: N-terminal GST; dsDNA, one strand shown
# T9 sequence: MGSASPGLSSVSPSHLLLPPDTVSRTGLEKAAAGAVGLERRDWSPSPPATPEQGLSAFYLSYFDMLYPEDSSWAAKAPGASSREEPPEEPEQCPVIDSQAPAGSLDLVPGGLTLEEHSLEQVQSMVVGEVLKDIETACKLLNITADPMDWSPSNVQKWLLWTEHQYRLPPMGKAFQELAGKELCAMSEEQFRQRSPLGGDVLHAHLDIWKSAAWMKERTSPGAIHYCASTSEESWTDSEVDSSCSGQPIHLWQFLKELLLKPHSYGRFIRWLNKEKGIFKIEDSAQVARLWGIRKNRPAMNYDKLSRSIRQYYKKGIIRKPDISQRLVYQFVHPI
# In short: as §1
# ETV7 = target: T10, ETV7 (Homo sapiens, UniProt Q9Y603 1-341); details: protein: recombinant; tags: N-terminal GST; dsDNA, one strand shown
# T10 sequence: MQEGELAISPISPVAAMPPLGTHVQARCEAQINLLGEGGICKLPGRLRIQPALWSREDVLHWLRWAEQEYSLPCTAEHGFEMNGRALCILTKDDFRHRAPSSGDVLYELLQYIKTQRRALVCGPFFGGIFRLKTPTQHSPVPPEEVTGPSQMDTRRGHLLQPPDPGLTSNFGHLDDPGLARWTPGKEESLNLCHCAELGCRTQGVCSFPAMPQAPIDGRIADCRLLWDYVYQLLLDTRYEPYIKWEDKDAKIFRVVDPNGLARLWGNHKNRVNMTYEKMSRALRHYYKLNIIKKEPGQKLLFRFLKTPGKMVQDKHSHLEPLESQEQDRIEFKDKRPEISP
# In short: as §1
# ELF5 = target: T11, ELF5 (Homo sapiens, UniProt Q9UKW6-2 1-255); details: protein: recombinant; tags: N-terminal GST; dsDNA, one strand shown
# T11 sequence: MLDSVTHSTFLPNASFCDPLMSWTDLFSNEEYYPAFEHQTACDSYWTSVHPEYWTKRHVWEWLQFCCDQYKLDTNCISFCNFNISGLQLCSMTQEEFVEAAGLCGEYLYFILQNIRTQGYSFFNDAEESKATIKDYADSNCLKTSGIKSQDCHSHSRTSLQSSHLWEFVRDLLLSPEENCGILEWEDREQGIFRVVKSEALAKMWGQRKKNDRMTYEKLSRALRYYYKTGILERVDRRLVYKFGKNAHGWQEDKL
# In short: as §1
# ETV3 = target: T12, ETV3 (Homo sapiens, UniProt P41162-2 1-143); details: protein: recombinant; tags: N-terminal GST; dsDNA, one strand shown
# T12 sequence: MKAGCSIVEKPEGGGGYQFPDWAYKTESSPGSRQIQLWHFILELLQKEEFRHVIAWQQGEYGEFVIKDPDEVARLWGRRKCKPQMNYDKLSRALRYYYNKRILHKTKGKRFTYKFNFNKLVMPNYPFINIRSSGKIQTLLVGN
# In short: as §1
# ETV6 = ETV6 (Homo sapiens, UniProt P41212 1-452); details: protein: recombinant; tags: N-terminal GST; dsDNA, one strand shown
# Chain of ETV6 (P41212 whole entry): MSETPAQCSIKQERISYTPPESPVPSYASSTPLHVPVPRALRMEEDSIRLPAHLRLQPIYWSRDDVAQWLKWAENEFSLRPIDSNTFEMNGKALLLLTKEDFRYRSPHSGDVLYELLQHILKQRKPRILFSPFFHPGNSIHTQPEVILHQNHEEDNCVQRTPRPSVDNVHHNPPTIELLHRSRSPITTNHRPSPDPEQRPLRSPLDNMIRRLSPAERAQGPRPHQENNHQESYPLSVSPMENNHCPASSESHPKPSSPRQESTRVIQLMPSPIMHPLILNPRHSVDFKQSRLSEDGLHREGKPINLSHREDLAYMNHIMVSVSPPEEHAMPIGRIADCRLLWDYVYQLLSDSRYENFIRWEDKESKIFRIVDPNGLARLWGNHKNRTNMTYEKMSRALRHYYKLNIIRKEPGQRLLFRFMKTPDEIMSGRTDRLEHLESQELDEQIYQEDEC
# In short: as §1
sequence,measurement,setting,value
CCGCAC,binding signal,FEV,"1.42 fold enrichment (6-mer frequency, TF over GST control)"
same,binding signal,ETV5,"1.4 fold enrichment (6-mer frequency, TF over GST control)"
same,binding signal,HSF1,"1.13 fold enrichment (6-mer frequency, TF over GST control)"
same,binding signal,SPIC,"1.27 fold enrichment (6-mer frequency, TF over GST control)"
same,binding signal,ELF4,"1.5 fold enrichment (6-mer frequency, TF over GST control)"
same,binding signal,ELK4,"1.3 fold enrichment (6-mer frequency, TF over GST control)"
same,binding signal,ETV2,"1.39 fold enrichment (6-mer frequency, TF over GST control)"
same,binding signal,ELF3,"1.39 fold enrichment (6-mer frequency, TF over GST control)"
same,binding signal,CRX,"1.02 fold enrichment (6-mer frequency, TF over GST control)"
same,binding signal,ETV1,"1.47 fold enrichment (6-mer frequency, TF over GST control)"
same,binding signal,ERF,"1.46 fold enrichment (6-mer frequency, TF over GST control)"
same,binding signal,ETV3L,"1.55 fold enrichment (6-mer frequency, TF over GST control)"
same,binding signal,ETS2,"1.47 fold enrichment (6-mer frequency, TF over GST control)"
same,binding signal,SPDEF,"1.46 fold enrichment (6-mer frequency, TF over GST control)"
same,binding signal,ETV7,"1.4 fold enrichment (6-mer frequency, TF over GST control)"
same,binding signal,ELF5,"1.59 fold enrichment (6-mer frequency, TF over GST control)"
same,binding signal,ETV3,"1.61 fold enrichment (6-mer frequency, TF over GST control)"
same,binding signal,ETV6,"1.56 fold enrichment (6-mer frequency, TF over GST control)"
